HT1080-NT tox = kills 2HG-producing HT-1080-NT fibrosarcoma cells; HT-1080-NT fibrosarcoma viability, CellTiter-Glo ATP luminescence, 48 h; Potency, µM (doses to about 46.1 µM), for the others: at the highest dose activity, negative = less viability, hits mostly cytotoxic; actives 1.6% (n = 360,000); AID 686970;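 note: NT is the 2HG producing partner of a matched IDH1 knockdown line; 0% = DMSO-treated cells and -100% = media-only wells without cells; nearly all actives have a fitted effect of over 55% in size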
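Compounds were tested in concentration-response format on HT-1080-NT cells for 48 hours at 37 degrees C. Cell viability came from CellTiter-Glo luminescence; curves were classified by r2, response magnitude and activity.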
MCF10A rerep = induces DNA re-replication in MCF 10a normal breast cells | MCF 10A DNA re-replication, Hoechst nuclear intensity, 48 h | Potency, µM (titrated, usually from 46.1 µM), inactives show at the top dose activity, positive = re-replication, usual class: activators | actives 2.9% (n = 350,000) | AID 624296; note: % of control where 0% means no effect; nearly all actives have a fitted effect of over 50% in size
KB-V1 cytotox = KB-V1 MDR subline cytotoxicity; Potency, µM (top dose mostly 46.1 µM), hits mostly cytotoxic; AID 1347076; actives 3.4% (n = 400,000); KB-V1 MDR cells viability, CellTiter-Glo, 72 h; note: % is set by controls: 0 for no effect and ±100 for the full control effect; nearly all actives have a fitted effect of over 60% in size
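Potencies derive from concentration-effect curves fitted to normalized luminescence (CellTiter-Glo) of KB-V1 cells treated for 72 h at 37 degrees C in phenol-red-free DMEM containing 10% FBS.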
SW480 rereplic = induces DNA re-replication in SW480 colon adenocarcinoma cells. SW480 DNA re-replication, Hoechst DNA content imaging, 48 h. Potency, µM (series often up to 46.1 µM), for inactives: at the top dose re-replication activation, hits mostly activators. actives 1.8% (n = 340,000). AID 624297; note: % of control where 0% means no effect; nearly all actives have a fitted effect of over 55% in size
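Image-based DNA-content assay: after two days of treatment, nuclei were labelled with the DNA dye Hoechst and imaged, and hits were compounds raising the count of nuclei showing high fluorescence intensity.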
HT1080 IDH1KD tx = toxicity to HT-1080 IDH1 knockdown cells (counter line). HT-1080 IDH1 knockdown viability, ATP luminescence, 48 h. Potency, µM (titrated, usually from 46.1 µM), without a hit: at the top dose activity, negative = toxicity, most hits filed as cytotoxic. actives 2% (n = 360,000);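 note: 0% = DMSO wells and -100% = cell-free medium wells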
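% activity derives from luminescence (CellTiter-Glo), normalised to DMSO and no-cell wells. HT-1080-IDH1KD cells, 750/well, had 48 h compound exposure at 37 °C.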
KB-3-1 tox = kills parental KB-3-1 adenocarcinoma cells; KB-3-1 viability, CellTiter-Glo ATP luminescence, 72 h; Potency, µM (titrated, usually from 46.1 µM), hits mostly cytotoxic; actives 1.4% (n = 400,000); note: % is set by controls: 0 for no effect and ±100 for the full control effect; nearly all actives have a fitted effect of over 60% in size
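Multi-concentration cytotoxicity screen in KB-3-1 cells grown in DMEM lacking phenol red with 10% FBS. After 72 h at 37 °C with compound, ATP-dependent luminescence was recorded.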
An asterisk follows results filed as active; i = inactive; ? = inconclusive; . = not tested or not shown; ! = repeats disagree; [ ] = remark or other dose. Only some compounds are listed: those with a hit (about 7.9% of all), similar ones and a draw of the others. Calls come from the whole dose curve; as a rule, active = well fitted curve in the direction sought with a large enough effect; inconclusive = small, poorly fitted or top-dose-only effect, or another doubt; inactive = no such curve, though single readings can be large; an effect the other way counts as inactive or inconclusive. Potency is the fitted concentration of half-maximal effect.

SMILES	HT1080-NT tox	MCF10A rerep	KB-V1 cytotox	SW480 rereplic	HT1080 IDH1KD tx	KB-3-1 tox
Cc1[nH]ccc2cc3nc4ccccc4c3cc12	15µM*	.	10µM*	.	?	?
CSc1ccc(OC2(C)CCN(Cc3ccccc3)C2)cc1 (stereo not given)	?	.	i	.	-15%	i
Cc1ccc(NC(=O)c2cc(NC(=O)c3ccco3)ccc2N2CCOCC2)cc1	-2%	?	i	-3%	-10%	i
COc1cc2c(cc1OC)C(c1ccc(Cl)cc1)=NCC2	8%	5%	i	11%	-11%	i
COc1ccc(CC(=O)NNC(=O)c2ccncc2)cc1	1%	-3%	i	-1%	12%	i
COc1cc(-c2nccc3cc4c(cc23)OCO4)cc(OC)c1OC	?	15µM*	5.2µM*	5.8µM*	4.6µM*	4.1µM*
COc1cc(C(=O)C(=O)N2CCN(c3ccc(C)cc3)CC2)cc2ccccc12	6%	.	?	.	?	i
CC(/C=N/NC(=O)c1cc(-c2ccc(Cl)cc2)nc2ccccc12)=C\c1ccco1	?	0.65µM*	0.92µM*	5.2µM*	0.82µM*	1µM*
CCCCc1cc(=O)oc2cc(OCC(=O)N(CC)CC)ccc12	3%	9%	7.3µM*	-3%	5%	i
CCOC(=O)c1cc(-c2ccccc2)nc2nc(N3CCCCC3)sc12	8%	9.2µM*	i	4%	10%	i
Cc1cc(N/N=C/c2ccc3c(c2)OCO3)nc2ccccc12	-11%	16µM*	i	?	-17%	i
O=C(CN1C(=O)COc2ccccc21)Nc1ccc(N2CCOCC2)cc1	?	-1%	i	0%	5%	i
C(=N\n1cnnc1)/c1cn(-c2cccs2)nc1-c1ccccc1	-11%	0%	i	-3%	-6%[9.24 µM]	i
CCOc1ccc(CCN2C(=O)C(=O)N([C@@H](CC(C)C)CN3CCC[C@H]3CN3C(=O)C(=O)NC[C@@H]3Cc3ccc(O)cc3)C[C@@H]2CC(C)C)cc1	?	.	i	.	?	i
COc1ccc(-c2ccc3ccccc3n2)cc1	-14%	-5%	i	-9%	-11%	i
COc1c(Cl)cc(C(=O)Nc2cccc(-c3nc4ccccc4[nH]3)c2)cc1Cl	.	.	21µM*	.	.	?
CCc1ccccc1NC(=O)CN(c1ccc(OC)cc1)S(=O)(=O)c1c(C)n[nH]c1C	.	.	i	.	.	?
O=C(Cn1cccc1C(=O)c1ccccc1)NCc1ccccc1	19%	10%	23µM*	2%	7%	i
Cc1ccc(C(=O)N2CCN(CCNC(=O)C(=O)Nc3ccc(Cl)cc3)CC2)cc1	7%	8%	i	26%	3%	i
COc1ccccc1NC(=O)N(Cc1ccco1)Cc1cc2cc(C)cc(C)c2[nH]c1=O	?	?	18µM*	?	?	?
COc1ccc(-n2ncc(Cl)c(Cl)c2=O)cc1	4.6µM*	0.82µM*	?	3%	8.2µM*	5.2µM*
CC(=O)CC(=O)Nc1ccc2ccccc2c1	6%	-2%	i	-16%	2%	i
Cc1cc2nnc(SCC(=O)NCc3cccs3)n2c2ccccc12	13%	8%	i	-7%	11%	i
Cc1cccc(C(=O)Nc2ccc(-c3nc4cc(C(C)C)ccc4o3)cc2)c1	.	.	i	.	.	?
Cc1ccc(Cn2nc(C)c(NC(=O)CCCn3nc(C)c([N+](=O)[O-])c3C)c2C)cc1	-5%	-3%	9.2µM*	-67%	-1%	i
SMILES	HT1080-NT tox	MCF10A rerep	KB-V1 cytotox	SW480 rereplic	HT1080 IDH1KD tx	KB-3-1 tox
CC(C)(C)NC(=O)CN(CCN1CCOCC1)C(=O)CNS(=O)(=O)c1ccc(Cl)cc1	6%	-20%	i	-22%	14%	i
O=C1C=CC2(C=C1)O[C@H](Cc1ccccc1)[C@@H](Cc1ccccc1)O2	3.7µM*	?	16µM*	0.92µM*	1.2µM*	?
Cc1nn(-c2ccccc2)c2c1C(c1ccc([N+](=O)[O-])cc1)N1C(=N2)C(=O)Nc2ccccc21 (stereo not given)	-17%	-4%	18µM*	-5%	-25%	23µM*
Cc1ccc(NC(=O)c2sc(Cl)nc2-c2ccccc2)cc1	-2%	?	i	0%	-13%	?
CN(C)CCN(C(=O)c1ccc2ccccc2c1)c1nc2ccc(Br)cc2s1	-1%	6%	i	-8%	7%	i
CCCn1c(=NC(=O)c2ccncc2)c(C#N)cc2c(=O)n3cccc(C)c3nc21	3%	-3%	i	27%	5%	i
O=C(Nc1ccc(CN2CCOCC2)cc1)c1ccc(Br)cc1	-1%	?	i	-16%	-2%	i
O=C(CN(c1ccc(Cl)cc1)S(=O)(=O)c1ccc(Cl)c([N+](=O)[O-])c1)NCCc1ccc(F)cc1	12%	3.7µM*	i	6%	17%	i
COCOc1ccc(/C=C2/Oc3cc(OCOC)cc(OCOC)c3C2=O)c(OCOC)c1	-1%	6.5µM*	i	?	2%	i
O=S1(=O)CCS(=O)(=O)C1c1ccccc1	23µM*	?	i	?	21µM*	i
O=C1C=C(NCc2ccc(Cl)cc2Cl)C2(CCCCC2)O1	-18%	9.2µM*	i	?	-24%	i
COc1cc(C(=O)N/N=C/c2sccc2C)cc(OC)c1OC	0.52µM*	?	?	1.2µM*	0.26µM*	0.65µM*
Cc1ccc(NC(=O)C2CCCN(c3ncnc4c3nc3n4CCCCC3)C2)nc1 (stereo not given)	1%	5%	i	-1%	-14%	i
COc1ccc(NS(=O)(=O)c2cc(NC(=O)c3ccco3)ccc2N2CCCCC2)cc1	-25%	?	i	?	?	21µM*
C=CCn1c(O)c(N=NC(=S)Nc2cccc(OC)c2)c2ccccc21	-15%	-33%	?	-1%	-26%	2.3µM*
Cc1ccc2cc3c(NC(=O)c4ccco4)nn(C)c3nc2c1	-11%	18µM*	?	?	-14%	?

High-throughput results: PubChem, National Center for Advancing Translational Sciences (NCATS)
